The panel holds about 83,000 compounds, 20% with a hit somewhere; the sample as a whole holds those more often.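 The endpoint reported here, percent growth, reads 100 for growth as untreated, 0 for no net growth and -100 for all cells dead.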 A number with no mark means an inactive call. Active and inactive are the calls of the source. The calls were made as follows: active = growth percent below 10; inactive = the rest.
The molecules below were run on DU-145 prostate (assay: NCI-60 one-dose screen, 48 h (100 = growth as untreated, 0 = no growth, -100 = all killed)). Details: 10 µM unless noted.
With `CC1=C(C(=O)OC(C)C)C(c2cccc(O)c2)NC(=S)N1` (stereo not drawn) the growth was 104%.
`N/N=C(\N)c1c(N)nc(=S)[nH]c1-c1ccc(Cl)cc1Cl` was tested, and the growth was 120%.
`COc1ccc2[nH]cc(-c3nnc(N)nc3-c3c[nH]c4ncc(Br)cc34)c2c1` showed a growth of 92.6%.
For `COc1cc(C2CC(c3cc(OC)c(OC)c(OC)c3)=NN2c2ccccc2)ccc1OCc1ccc(C)cc1` (stereo not drawn), the growth was 100%.
For `O=C(N/N=C/c1ccc(-c2ccc(O)cc2)o1)c1[nH]c2ccc(Br)cc2c1-c1ccccc1`, the growth was 0.567% (active).

The molecules below were run on K-562 leukemia in the same assay as above. Details: 10 µM unless noted.
Molecule `C=C1CCC2C3(C)COC(c4cc(F)cc(F)c4)OC3CCC2(C)C1CC(O)C1=CCOC1=O` (stereo not drawn) has a growth of 24.6%.
Work on `CC(=O)Nc1ccc(C(=O)NC(=S)Nc2ccc(S(N)(=O)=O)cc2)cc1` yielded a growth of 86.6%.
`COc1cc(C2CC(c3cc(OC)c(OC)c(OC)c3)=Nc3c(N)nc(N)nc3N2)ccc1Oc1nc(NCCO)nc(N2CCOCC2)n1` (stereo not drawn) was tested, and the growth was 91.1%.
With `CC1=C(C(=O)c2ccccc2)C(c2cccc(Cl)c2Cl)n2c(nc3ccccc32)N1` (stereo not drawn) the growth was 61.4%.
For `CN1CCc2c(sc3ncnc(N/N=C/c4ccc(Cl)cc4Cl)c23)C1`, the growth was -21.5% (active).
In the case of `O=C(COc1ccc(NC(=O)Nc2ccc(Cl)c(Cl)c2)cc1)N=Nc1c(O)[nH]c2ccc(Br)cc12`, the growth is reported as 7.78% (active).
`Cn1cc(NC(=O)c2cc(NC(=O)c3ccc(C#Cc4ccccc4)cc3)cn2C)cc1C(=O)NCCCN1CCOCC1` was tested, and the growth was -41.5% (active).
Work on `COCOc1cc2oc(C(=O)N[C@@H](Cc3ccccc3)C(O)C(=O)NCc3ccccc3)c(C)c(=O)c2cc1OCOC` (stereo partly drawn) yielded a growth of 90.4%.
With `Cc1ccc(C(=O)CSc2nc3ccc(C)cc3c(=O)n2-c2ccc(F)cc2)cc1` the growth was 92.7%.
`CC(C)c1ccc2c(N)c(C(=O)Nc3ccc(C(F)(F)F)cn3)sc2n1` showed a growth of 33.1%.
In the case of `CN(C)CCn1c2ccccc2c2nc3ccc([N+](=O)[O-])cc3nc21`, the growth is reported as 8.19% (active).
With `COc1cc2c(c(OC)c1OC)C(=O)CC(c1cccc(NC(=O)c3cc(NC(=O)[C@H](CO)NC(=O)OC(C)(C)C)ccc3Cl)c1)O2` (stereo partly drawn) the growth was 12.7%.
In the case of `Cc1cccc(NC(=O)[C@]23CCC(C)(C)CC2C2=CCC4[C@@]5(C)C[C@@H](O)[C@H](O)[C@@](C)(CO)C5CC[C@@]4(C)[C@]2(C)CC3)c1` (stereo partly drawn), the growth is reported as 15.5%.
`CC(=O)Nc1ccc(-n2cnc3ccc(-c4ccc(O)cc4)cc32)cc1` was tested, and the growth was 56.6%.
`NC(=S)Nc1cccc(NC(N)=S)c1` was tested, and the growth was 9.26% (active).
Molecule `O=C(/C=C/c1ccc(O)c(O)c1)NC1CCOC1O` (stereo not drawn) has a growth of 88.3%.
With `CCN1C(=O)/C(=N\N=C(/C)c2ccc3c(c2)Nc2ccccc2S3)c2cc(Cl)ccc21` the growth was 38.2%.
Work on `S=C(NCCc1ccccc1)Nc1ccc(OCc2nc3ccccc3[nH]2)cc1` yielded a growth of 101%.
Work on `COc1ccc(-c2nc(SC(C)C)nc(NCCc3c[nH]c4ccccc34)c2C#N)cc1` yielded a growth of 14.5%.
For `S=C(Nc1ccccc1)Nc1ccc(OCc2nc3ccccc3[nH]2)cc1`, the growth was 15%.
`CC1(C)CC[C@]2(C(=O)Nc3ccc(Br)cc3)CC[C@]3(C)C(=CCC4[C@@]5(C)C[C@@H](O)[C@H](O)[C@@](C)(CO)C5CC[C@]43C)C2C1` (stereo partly drawn) was tested, and the growth was 5.08% (active).
Molecule `CC12CC[C@@H]3[C@]4(C)COC(c5c(F)cccc5F)O[C@@H]4CC[C@@]3(C)[C@@H]1CC(C1=CCOC1=O)O2` (stereo partly drawn) has a growth of 66.6%.
`Cc1ccc(Cc2cnc(NC(=O)c3ccc(/C=C4\SC(=S)N(C)C4=O)cc3)s2)cc1` showed a growth of 23.3%.
`CC(=O)Nc1ccc(-n2cnc3cc(-c4ccc(O)cc4)ccc32)cc1C(F)(F)F` showed a growth of 25%.
In the case of `Cn1cc(NC(=O)c2cc(NC(=O)c3ccc(/C=C/c4ccccc4)cc3)cn2C)cc1C(=O)NCCCN1CCOCC1`, the growth is reported as -41.3% (active).
For `CN(C)CCCNC(=O)c1cc(NC(=O)c2cc(NC(=O)c3ccc(/C=C/c4ccccc4)cc3)cn2C)cn1C`, the growth was -41% (active).
In the case of `CC(=O)OC[C@@]1(C)C2CC[C@]3(C)C(CC=C4C5CC(C)(C)CC[C@]5(C(=O)Nc5ccc(Br)cc5)CC[C@]43C)[C@@]2(C)C[C@@H](OC(C)=O)[C@@H]1OC(C)=O` (stereo partly drawn), the growth is reported as 19.2%.
`COc1ccc(NC(=O)Cn2c(O)c(N=Nc3ccc(S(N)(=O)=O)cc3)c3ccccc32)cc1` showed a growth of 40.8%.
`S=C(Nc1ccc(OCc2nc3ccccc3[nH]2)cc1)NC1CCCCC1` was tested, and the growth was 108%.
`Cc1ccc(NC(=O)[C@]23CCC(C)(C)CC2C2=CCC4[C@@]5(C)C[C@@H](O)[C@H](O)[C@@](C)(CO)C5CC[C@@]4(C)[C@]2(C)CC3)cc1` (stereo partly drawn) gave a growth of 11.6%.
With `O=S(=O)(Nc1cccc(-n2cnc3cc(-c4ccc(O)cc4)ccc32)c1)C1CC1` the growth was 8.55% (active).
Molecule `Cn1cc(-c2nnc(N)nc2-c2c[nH]c3ccccc23)c2cccnc21` has a growth of 15.7%.
`CN(C)c1ccnc(CNCCSC2(c3ccc(C(F)(F)F)cc3)c3ccccc3CCc3ccccc32)c1` was tested, and the growth was -16.3% (active).
Work on `CC1=C(C(=O)OC(C)C)C(c2cccc(O)c2)NC(=S)N1` (stereo not drawn) yielded a growth of 83.2%.
Molecule `N/N=C(\N)c1c(N)nc(=S)[nH]c1-c1ccc(Cl)cc1Cl` has a growth of 105%.
In the case of `COc1ccc2[nH]cc(-c3nnc(N)nc3-c3c[nH]c4ncc(Br)cc34)c2c1`, the growth is reported as 74.1%.
In the case of `COc1cc(C2CC(c3cc(OC)c(OC)c(OC)c3)=NN2c2ccccc2)ccc1OCc1ccc(C)cc1` (stereo not drawn), the growth is reported as 92.8%.
For `O=C(N/N=C/c1ccc(-c2ccc(O)cc2)o1)c1[nH]c2ccc(Br)cc2c1-c1ccccc1`, the growth was 1.64% (active).

— PubChem BioAssay (NCI)
